# This excerpt belongs to a sample that is enriched for the strongest signals.
# Columns and labels:
# Test in all cases: glycan array binding signal (z-score within array); higher = stronger binding
# Conditions in all cases: glycan notation: IUPAC condensed, linker removed
# [1] = target: Fuc(a1-2)Gal(b1-3)[Fuc(a1-4)]GlcNAc(b1-2)Man(a1-3)[Fuc(a1-2)Gal(b1-3)[Fuc(a1-4)]GlcNAc(b1-2)Man(a1-6)]Man(b1-4)GlcNAc(b1-4)GlcNAc
# Summary of the method: (§1)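 The Consortium for Functional Glycomics database supplied 3228 glycan arrays, of which those lacking an available protein sequence were dropped. The binding signal, a within-array Z-score, was averaged across arrays of the same protein sequence and across linkers. Negative scores can be read as non-binding.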
# Fuc(a1-2)Gal(b1-4)Glc6S = target: Fuc(a1-2)Gal(b1-4)Glc6S
# Summary of the method: as §1
# [2] = target: Fuc(a1-2)Gal(b1-4)GlcNAc(b1-2)[Fuc(a1-2)Gal(b1-4)GlcNAc(b1-4)]Man(a1-3)[Fuc(a1-2)Gal(b1-4)GlcNAc(b1-2)Man(a1-6)]Man(b1-4)GlcNAc(b1-4)GlcNAc
# Summary of the method: as §1
# [3] = target: Fuc(a1-2)Gal(b1-4)GlcNAc6S
# Summary of the method: as §1
# [4] = target: Fuc(a1-2)[GalNAc(a1-3)]Gal(b1-4)GlcNAc(b1-2)Man(a1-3)[Fuc(a1-2)[GalNAc(a1-3)]Gal(b1-4)GlcNAc(b1-2)Man(a1-6)]Man(b1-4)GlcNAc(b1-4)GlcNAc
# Summary of the method: as §1
# [5] = target: Fuc(a1-2)[GalNAc(a1-4)]Gal(b1-4)GlcNAc
# Summary of the method: as §1
# [6] = target: Fuc(a1-3)[Gal(b1-4)]Glc6S
# Summary of the method: as §1
# [7] = target: Fuc(a1-3)[Gal3S(b1-4)]GlcNAc
# Summary of the method: as §1
# [8] = target: Gal(a1-3)Gal(b1-4)[Fuc(a1-3)]GlcNAc(b1-2)Man(a1-3)[Gal(a1-3)Gal(b1-4)[Fuc(a1-3)]GlcNAc(b1-2)Man(a1-6)]Man(b1-4)GlcNAc(b1-4)GlcNAc
# Summary of the method: as §1
# Gal(a1-4)GlcNAc = target: Gal(a1-4)GlcNAc
# Summary of the method: as §1
# [9] = target: Gal(b1-3)GalNAc(b1-3)Gal(a1-4)Gal(b1-4)Glc
# Summary of the method: as §1
# [10] = target: Gal(b1-3)GalNAc(b1-4)Gal(b1-4)Glc
# Summary of the method: as §1
# [11] = target: Gal(b1-3)GlcNAc(b1-3)Gal(b1-4)[Fuc(a1-3)]GlcNAc(b1-6)[Gal(b1-3)GlcNAc(b1-3)]Gal(b1-4)Glc
# Summary of the method: as §1
# [12] = target: Gal(b1-4)GlcNAc(b1-3)Gal(b1-4)[Fuc(a1-3)]GlcNAc(b1-3)Gal(b1-4)[Fuc(a1-3)]GlcNAc
# Summary of the method: as §1
# [13] = target: Gal(b1-4)GlcNAc(b1-6)[Gal(b1-3)]GalNAc
# Summary of the method: as §1
# Gal3S(b1-4)GlcNAc = target: Gal3S(b1-4)GlcNAc
# Summary of the method: as §1
# [14] = target: Gal3S(b1-4)[Fuc(a1-3)]Glc
# Summary of the method: as §1
# [15] = target: Gal3S(b1-4)[Fuc(a1-3)]Glc6S
# Summary of the method: as §1
# Gal6S(b1-4)Glc = target: Gal6S(b1-4)Glc
# Summary of the method: as §1
# [16] = target: GalNAc(a1-3)GalNAc(b1-3)Gal(a1-4)Gal(b1-4)GlcNAc
# Summary of the method: as §1
# GalNAc3S(b1-4)GlcNAc = target: GalNAc3S(b1-4)GlcNAc
# Summary of the method: as §1
# [17] = target: Glc(a1-4)Glc(a1-4)Glc(a1-4)Glc
# Summary of the method: as §1
# Glc(b1-4)Glc = target: Glc(b1-4)Glc
# Summary of the method: as §1
# [18] = target: GlcNAc(a1-4)Gal(b1-4)GlcNAc(b1-3)Gal(b1-4)GlcNAc(b1-3)Gal(b1-4)GlcNAc
# Summary of the method: as §1
# [19] = target: GlcNAc(b1-2)[GlcNAc(b1-4)]Man(a1-3)[GlcNAc(b1-4)][GlcNAc(b1-2)Man(a1-6)]Man(b1-4)GlcNAc(b1-4)GlcNAc
# Summary of the method: as §1
# [20] = target: GlcNAc(b1-4)GlcNAc(b1-4)GlcNAc
# Summary of the method: as §1
# [21] = target: GlcNAc(b1-4)GlcNAc(b1-4)GlcNAc(b1-4)GlcNAc(b1-4)GlcNAc
# Summary of the method: as §1
# [22] = target: GlcNAc(b1-4)GlcNAc(b1-4)GlcNAc(b1-4)GlcNAc(b1-4)GlcNAc(b1-4)GlcNAc
# Summary of the method: as §1
# [23] = target: GlcNAc(b1-6)Gal(b1-4)GlcNAc
# Summary of the method: as §1
# [24] = target: GlcNAc6S(b1-3)Gal(b1-4)GlcNAc
# Summary of the method: as §1
# Man(a1-3)[Man(a1-6)]Man = target: Man(a1-3)[Man(a1-6)]Man
# Summary of the method: as §1
# [25] = target: Man(a1-3)[Man(a1-6)]Man(b1-4)GlcNAc(b1-4)GlcNAc
# Summary of the method: as §1
# [26] = target: Neu5Ac(a2-3)Gal(b1-3)GalNAc(b1-4)[Neu5Ac(a2-3)]Gal(b1-4)Glc
# Summary of the method: as §1
# [27] = target: Neu5Ac(a2-3)Gal(b1-3)GlcNAc
# Summary of the method: as §1
# [28] = target: Neu5Ac(a2-3)Gal(b1-4)GlcNAc(b1-2)Man(a1-3)[GlcNAc(b1-2)Man(b1-4)GlcNAc(b1-2)Man(a1-6)]Man(b1-4)GlcNAc(b1-4)GlcNAc
# Summary of the method: as §1
# [29] = target: Neu5Ac(a2-3)Gal(b1-4)[Fuc(a1-3)]GlcNAc
# Summary of the method: as §1
# [30] = target: Neu5Ac(a2-6)Gal(b1-4)GlcNAc(b1-2)Man(a1-3)Man(b1-4)GlcNAc(b1-4)GlcNAc
# Summary of the method: as §1
# [31] = target: Neu5Ac(a2-6)Gal(b1-4)GlcNAc(b1-2)Man(a1-6)[Gal(b1-4)GlcNAc(b1-2)Man(a1-3)]Man(b1-4)GlcNAc(b1-4)GlcNAc
# Summary of the method: as §1
# [32] = target: Neu5Ac(a2-6)GlcNAc(b1-4)GlcNAc(b1-4)GlcNAc
# Summary of the method: as §1
# [33] = target: Neu5Ac(a2-8)Neu5Ac(a2-8)Neu5Ac
# Summary of the method: as §1
# Neu5Gc(a2-3)Gal(b1-4)Glc = target: Neu5Gc(a2-3)Gal(b1-4)Glc
# Summary of the method: as §1
binder,measurement,setting,value
CIH1 (Colletotrichum higginsianum) (protein) LPQATPTTPTPTSASAAATISATSSPTCSPGPVIDYTVVSGDTLTIISQRFSSGICNIADASGITNPNFLSLGQVLQVPTYVCTPDNTSCLAKEGSDTCVEGGPATHTIVAGDTFFLVAQSLGLDVNALLAANEGVDPLLLQIGDVINIPVC,glycan array binding signal (z-score),[1],0.015
same,glycan array binding signal (z-score),Fuc(a1-2)Gal(b1-4)Glc6S,-0.071
same,glycan array binding signal (z-score),[2],-0.061
same,glycan array binding signal (z-score),[3],0.014
same,glycan array binding signal (z-score),[4],-0.074
same,glycan array binding signal (z-score),[5],-0.071
same,glycan array binding signal (z-score),[6],-0.072
same,glycan array binding signal (z-score),[7],-0.065
same,glycan array binding signal (z-score),[8],0.011
same,glycan array binding signal (z-score),Gal(a1-4)GlcNAc,-0.052
same,glycan array binding signal (z-score),[9],-0.071
same,glycan array binding signal (z-score),[10],-0.063
same,glycan array binding signal (z-score),[11],-0.057
same,glycan array binding signal (z-score),[12],-0.079
same,glycan array binding signal (z-score),[13],-0.072
same,glycan array binding signal (z-score),Gal3S(b1-4)GlcNAc,-0.067
same,glycan array binding signal (z-score),[14],-0.081
same,glycan array binding signal (z-score),[15],0.006
same,glycan array binding signal (z-score),Gal6S(b1-4)Glc,-0.079
same,glycan array binding signal (z-score),[16],-0.066
same,glycan array binding signal (z-score),GalNAc3S(b1-4)GlcNAc,-0.066
same,glycan array binding signal (z-score),[17],-0.047
same,glycan array binding signal (z-score),Glc(b1-4)Glc,-0.046
same,glycan array binding signal (z-score),[18],-0.08
same,glycan array binding signal (z-score),[19],-0.065
same,glycan array binding signal (z-score),[20],2.91
same,glycan array binding signal (z-score),[21],9.28
same,glycan array binding signal (z-score),[22],20
same,glycan array binding signal (z-score),[23],-0.073
same,glycan array binding signal (z-score),[24],-0.055
same,glycan array binding signal (z-score),Man(a1-3)[Man(a1-6)]Man,-0.045
same,glycan array binding signal (z-score),[25],-0.069
same,glycan array binding signal (z-score),[26],-0.055
same,glycan array binding signal (z-score),[27],-0.05
same,glycan array binding signal (z-score),[28],-0.08
same,glycan array binding signal (z-score),[29],-0.069
same,glycan array binding signal (z-score),[30],-0.004
same,glycan array binding signal (z-score),[31],-0.069
same,glycan array binding signal (z-score),[32],-0.004
same,glycan array binding signal (z-score),[33],-0.065
same,glycan array binding signal (z-score),Neu5Gc(a2-3)Gal(b1-4)Glc,-0.081
